Measurements published in PubChem BioAssay AID504832 (National Center for Advancing Translational Sciences (NCATS), 2011).
Screen size: about 310,000 compounds; about 18,000 (5.8%) were called active. Entries that show only a call come without a potency. Roughly 22% stayed inconclusive and do not appear here. Calls follow the shape of the dose curve; as a rule, active = well fitted inhibition curve with a large enough effect; inconclusive = small, poorly fitted or top-dose-only effect, or another doubt; inactive = no such curve, though single readings can be large or run the other way. The full list was thinned out, with actives kept by preference.

assay: Primary qHTS for delayed death inhibitors of the malarial parasite plastid, 48 hour incubation; details: P. falciparum luciferase growth in erythrocytes; series mostly up to 28.7 µM
In short: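 Here the parasites carry a stable luciferase gene and grow inside erythrocytes in Albumax-based RPMI medium with compound for one erythrocytic cycle. Activity is scored as loss of luminescent signal.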
Potency is read from the fitted curve at half-maximal effect.

Compound	Potency
COC(=O)C1=C(C)N(C)C(C)=C(C(=O)OC)C1c1cccc(Br)c1	8.28 µM (active)
Cc1cnc(NC(=O)c2ccc(Cl)nc2)s1	inactive
COc1ccccc1Nc1nc(N)nc(CSC(=S)N2CCOCC2)n1	inactive
COC(=O)C1=CO[C@@H](O[C@@H]2O[C@H](CO)[C@@H](O)[C@H](O)[C@H]2O)C2C1C[C@H](O)[C@@H]2C (stereo not given in full)	inactive
Cc1ccc(OCC(=O)NC(C)c2ccccc2)cc1C (stereo not given)	inactive
O=C(NCc1ccccc1)C(c1ccco1)N(C(=O)c1csnn1)c1ccccc1F (stereo not given)	inactive
COc1ccc(NC(=O)CSc2ccc(-c3ccco3)nn2)c(OC)c1	inactive
CC(=O)Nc1nc(C)c(-c2csc(Nc3ccc(S(N)(=O)=O)cc3)n2)s1	inactive
CCOc1cccc(NC(=O)C2CCCN(S(=O)(=O)c3ccc(OC)cc3)C2)c1 (stereo not given)	4.65 µM (active)
Cc1ccc(N(Cc2cc(=O)[nH]c3ccccc23)C(=O)CCl)cc1	9.28 µM (active)
O=C1N=C(N2CCOCC2)S/C1=C\C=C/c1ccccc1	inactive
CC1CCC(NS(=O)(=O)c2ccc3c(c2)CC(=O)N3)CC1 (stereo not given)	inactive
COc1ccc(OCc2cc(C(=O)NCC3(C)COC3)no2)c(Cl)c1	inactive
COc1ccc(NC(=S)NC2CCS(=O)(=O)C2)cc1 (stereo not given)	inactive
COc1ccc(-n2c(-c3ccc(OC)c(OC)c3)n[nH]c2=S)cc1	inactive
COc1ccc(S(=O)(=O)n2nc(C)c(S(=O)(=O)N3CCOCC3)c2C)cc1	inactive
COc1ccc(N(C(=O)c2cccnc2)S(=O)(=O)c2ccc3c(c2)n(C)c(=O)n3C)cc1	inactive
COC(=O)c1cc(OC)ccc1-c1ccc(OC)cc1	inactive
C=C1CCC(N(O)c2cc(C)on2)C(=C)CCC2C1CC2(C)C (stereo not given)	4.65 µM (active)
O=C(NC1CCCC1)C(c1ccco1)N(C(=O)c1csnn1)c1ccccc1 (stereo not given)	inactive
O=C(O)Cc1sc(-c2ccccc2)nc1-c1cccs1	inactive
COc1ccc(NC(=O)CCC(=O)Nc2cc(OC)c(NC(=O)c3ccco3)cc2OC)c(OC)c1	inactive
Cn1cc[n+](C)c1COc1ccc(C=O)cc1	inactive
Cc1cnc(CN(C)C(=O)C2CCC(=O)N(CCc3cccc(F)c3)C2)[nH]1 (stereo not given)	inactive
CCC(C)Sc1nc2c(c(=O)[nH]c(=O)n2C)n1CC(O)COc1cccc2ccccc12 (stereo not given)	10.4 µM (active)
CC(C)c1nc2cc(C(=O)NC(C)c3cnn(C)c3)ccc2o1 (stereo not given)	inactive
O=C(COC(=O)c1cnc(Cl)c(Cl)c1)NCc1ccco1	inactive
CCOC(=O)c1cccc(NC(=O)CN(c2ccc(C)cc2)S(=O)(=O)c2c(C)noc2C)c1	8.28 µM (active)
CC(C)C(c1nnnn1C(C)(C)C)N1CCN(Cc2cccnc2)CC1 (stereo not given)	inactive
Cc1ccc2[nH]c(=O)c(CC(=O)O)c(-c3ccccc3)c2c1	inactive
